In PubChem BioAssay (EPA / NIEHS) one finds outcome and AC50 data, which are given here for three molecules.

Active and inactive are the calls of the source. Rule for the calls: active = hit-call score of the fitted dose curve at least 0.9, where 1 is the maximum; inactive = score below 0.9.

Read-out in assay [1]: Interleukin-1 alpha (IL1a), IL1A (gene 3552)
Briefly: BSK_KF3CT_IL1a: BioMAP Diversity Plus: KF3CT Assay for Interleukin-1 alpha (IL1a) Biomarker Activity (AID 2283070). To be noted: primary human keratinocytes with fibroblasts; actives raise or lower the signal. In a few lines: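 Primary skin co-culture (keratinocytes, foreskin fibroblasts), 24 h exposure; ELISA for IL-1a; bidirectional curve fit vs DMSO.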

Read-out in assay [2]: TIMP metallopeptidase inhibitor 2 (TIMP2), TIMP2 (gene 7077)
Briefly: BSK_KF3CT_TIMP2: BioMAP Diversity Plus: KF3CT Assay for TIMP metallopeptidase inhibitor 2 (TIMP2) Biomarker Activity (AID 2283071). The conditions noted are these: primary human keratinocytes with fibroblasts; actives raise or lower the signal. The method, boiled down:
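ELISA readout of TIMP-2 in keratinocyte plus foreskin fibroblast co-cultures (human skin primary cells), 24 h post-dose. Gain or loss of signal fitted relative to DMSO.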

Read-out in assay [3]: Transforming growth factor beta 1 (TGFb1), TGFB1 (gene 7040)
The assay can be described thus: BSK_KF3CT_TGFb1: BioMAP Diversity Plus: KF3CT Assay for Transforming growth factor beta 1 (TGFb1) Biomarker Activity (AID 2283072). To be noted: primary human keratinocytes with fibroblasts; actives raise or lower the signal. The method, boiled down:
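Read-out: ELISA for TGF-b1 in keratinocyte/foreskin fibroblast human skin co-culture, 24 h after dosing; bidirectional curve fit vs DMSO baseline; gain or loss of signal scored.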

Read-out in assay [4]: C-C motif chemokine 2 (Homo sapiens) (UniProt P13500)
Briefly: BSK_KF3CT_MCP1: BioMAP Diversity Plus: KF3CT Assay for Monocyte Chemoattractant Protein 1 (MCP1/CCL2) Biomarker Activity (AID 2283073). The conditions noted are these: primary human keratinocytes with fibroblasts; actives raise or lower the signal. The method, boiled down: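 ELISA read-out of MCP-1, 24 h post-dose, in primary human skin keratinocytes co-cultured with fibroblasts. Parallel SRB staining monitors cytotoxicity; changes fitted both directions relative to DMSO.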

Read-out in assay [5]: Matrix Metallopeptidase 9 (MMP9), MMP9 (gene 4318)
The assay can be described thus: BSK_KF3CT_MMP9: BioMAP Diversity Plus: KF3CT Assay for Matrix Metallopeptidase 9 (MMP9) Biomarker Activity (AID 2283074). To be noted: primary human keratinocytes with fibroblasts; actives raise or lower the signal. The method, boiled down: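 ELISA read-out of MMP-9 at 24 h post-dosing in a co-culture of human skin keratinocytes and foreskin fibroblasts. Gain or loss of signal was fitted in both directions against DMSO.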

Read-out in assay [6]: CD40, CD40 (gene 958)
The assay can be described thus: BSK_LPS_CD40: BioMAP Diversity Plus: LPS Assay for CD40 Biomarker Activity (AID 2283076). The conditions noted are these: primary human HUVEC with PBMC; actives raise or lower the signal. The method, boiled down:
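In the LPS system of human endothelial cells with peripheral blood mononuclear cells, CD40 levels were read by ELISA 24 h post-treatment. Signal changes in either direction were fitted against the DMSO baseline, with parallel SRB protein staining.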

Read-out in assay [7]: E-selectin (Homo sapiens) (UniProt P16581)
Briefly: BSK_LPS_Eselectin: BioMAP Diversity Plus: LPS Assay for Eselectin Biomarker Activity (AID 2283077). To be noted: primary human HUVEC with PBMC; actives raise or lower the signal. The method, boiled down:
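E-selectin ELISA on LPS-stimulated endothelial cell/PBMC co-cultures, read 24 h post-treatment; gains and losses fitted against DMSO. Parallel SRB staining (0.1% SRB after 10% TCA fixation, 560 nm) flags overt cytotoxicity.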

Assay [8] in a line: BSK_LPS_SRB: Viability Assessment in the BioMAP Diversity Plus: LPS Assay (AID 2283079).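 Note: total protein by sulforhodamine B absorbance as a cytotoxicity measure; measured one day after compound addition.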 The conditions noted are these: primary human HUVEC with PBMC. The method, boiled down:
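SRB viability endpoint: cells fixed with 10% TCA, stained with 0.1% SRB, read at 560 nm, 24 h post-dose. HUVEC/PBMC co-culture; signal change in either direction scored relative to DMSO.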

Read-out in assay [9]: Interleukin-1 alpha (IL1a), IL1A (gene 3552)
The assay can be described thus: BSK_LPS_IL1a: BioMAP Diversity Plus: LPS Assay for Interleukin-1 alpha (IL1a) Biomarker Activity (AID 2283080). To be noted: primary human HUVEC with PBMC; actives raise or lower the signal. The method, boiled down:
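Readout is IL-1a level by ELISA, 24 h post-dose, fitted as gain or loss relative to DMSO. System: LPS-activated human primary co-culture of vascular endothelium and peripheral blood mononuclear cells, with parallel SRB total-protein cytotoxicity.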

Read-out in assay [10]: Monocyte Chemoattractant Protein-1 (MCP1), CCL2 (gene 6347)
Briefly: BSK_LPS_MCP1: BioMAP Diversity Plus: LPS Assay for Monocyte Chemoattractant Protein-1 (MCP1) Biomarker Activity (AID 2283081). The conditions noted are these: primary human HUVEC with PBMC; actives raise or lower the signal. The method, boiled down:
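Secreted MCP-1 read by ELISA at 24 h post-dosing in an LPS-activated co-culture of endothelial cells with peripheral blood mononuclear cells. Fits run in both directions, DMSO as baseline; parallel SRB staining tracks overt cytotoxicity.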

A short description of assay [11]: BSK_LPS_PGE2: BioMAP Diversity Plus: LPS Assay for Prostaglandin E2 (PGE2) Biomarker Activity (AID 2283082). The conditions noted are these: primary human HUVEC with PBMC; actives raise or lower the signal. In a few lines:
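ELISA read-out of PGE2 from human umbilical vein endothelial cells co-cultured with peripheral blood mononuclear cells under LPS, 24 h post-dose. Gain or loss of signal scored relative to DMSO baseline.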

Read-out in assay [12]: Macrophage colony-stimulating factor (MCSF), CSF1 (gene 1435)
Briefly: BSK_LPS_MCSF: BioMAP Diversity Plus: LPS Assay for Macrophage colony-stimulating factor (MCSF) Biomarker Activity (AID 2283083). The conditions noted are these: primary human HUVEC with PBMC; actives raise or lower the signal. The method, boiled down: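 Bidirectional fitting against DMSO was applied to M-CSF levels read by ELISA at 24 h post-dose. The system pairs human umbilical vein endothelium with peripheral blood mononuclear cells; parallel SRB staining tracked cytotoxicity.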

Read-out in assay [13]: Tumor necrosis factor (Homo sapiens) (UniProt P01375)
Briefly: BSK_LPS_TNFa: BioMAP Diversity Plus: LPS Assay for Tumour Necrosis Factor alpha (TNFa) Biomarker Activity (AID 2283085).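 For AC50: TNFa protein level quantified by ELISA in the co-culture.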 The conditions noted are these: primary human HUVEC with PBMC; actives raise or lower the signal. The method, boiled down:
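HUVEC/PBMC co-culture, LPS-stimulated; 24 h post-dose; TNFa by ELISA; gain or loss of signal fitted bidirectionally vs DMSO baseline.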

Read-out in assay [14]: Vascular cell adhesion molecule 1 (VCAM1), VCAM1 (gene 7412)
Briefly: BSK_LPS_VCAM1: BioMAP Diversity Plus: LPS Assay for Vascular cell adhesion molecule 1 (VCAM1) Biomarker Activity (AID 2283086). To be noted: primary human HUVEC with PBMC; actives raise or lower the signal. The method, boiled down:
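ELISA read-out of VCAM-1 at 24 h post-dosing in an LPS-driven HUVEC/PBMC primary human co-culture; gain or loss of signal fitted bidirectionally against DMSO baseline. Cytotoxicity tracked in parallel cultures by SRB total-protein staining.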

Read-out in another assay: CD38, CD38 (gene 952)
Briefly: BSK_SAg_CD38: BioMAP Diversity Plus: SAg Assay for CD38 Biomarker Activity (AID 2283087). The conditions noted are these: primary human HUVEC with PBMC; actives raise or lower the signal. In a few lines: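 Measures CD38 on a human endothelial/PBMC co-culture driven by SEB and TSST-1, 24 h after compound exposure, using ELISA with fluorescence detection; DMSO defines baseline for bidirectional curve fitting.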

Read-out in assay [15]: CD40, CD40 (gene 958)
The assay can be described thus: BSK_SAg_CD40: BioMAP Diversity Plus: SAg Assay for CD40 Biomarker Activity (AID 2283088). The conditions noted are these: primary human HUVEC with PBMC; actives raise or lower the signal. In a few lines:
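CD40 is measured by fluorescence ELISA in an endothelial/PBMC primary human co-culture at 24 h post-dose. Fitting is bidirectional, DMSO baseline. Parallel SRB staining (560 nm) flags cytotoxicity.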

Read-out in a further assay: CD69, CD69 (gene 969)
The assay can be described thus: BSK_SAg_CD69: BioMAP Diversity Plus: SAg Assay for CD69 Biomarker Activity (AID 2283089). The conditions noted are these: primary human HUVEC with PBMC; actives raise or lower the signal. In a few lines: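 ELISA, fluorescence read-out: CD69 on human umbilical vein endothelial cell + PBMC co-culture, 24 h post-dosing. Gain or loss of signal fitted bidirectionally against DMSO baseline.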

Read-out in assay [16]: Tissue Factor, F3 (gene 2152)
The assay can be described thus: BSK_LPS_TissueFactor: BioMAP Diversity Plus: LPS Assay for Tissue Factor Biomarker Activity (AID 2283084). To be noted: primary human HUVEC with PBMC; actives raise or lower the signal. In a few lines: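 Compound was added to an endothelial cell/PBMC co-culture, and after 24 h tissue factor (CD142) was read by ELISA. Gain or loss of signal was fitted against a DMSO baseline, and parallel SRB staining (560 nm) tracked overt cytotoxicity.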

Tumor necrosis factor (Homo sapiens), sequence (P01375 whole entry, looked up): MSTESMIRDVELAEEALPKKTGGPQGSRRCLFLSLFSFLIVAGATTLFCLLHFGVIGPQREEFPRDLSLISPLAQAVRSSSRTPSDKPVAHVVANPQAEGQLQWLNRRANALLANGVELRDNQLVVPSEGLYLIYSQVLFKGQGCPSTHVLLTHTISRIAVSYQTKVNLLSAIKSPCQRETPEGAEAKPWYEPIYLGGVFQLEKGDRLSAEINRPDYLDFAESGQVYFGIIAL
E-selectin (Homo sapiens), sequence (P16581 whole entry, looked up): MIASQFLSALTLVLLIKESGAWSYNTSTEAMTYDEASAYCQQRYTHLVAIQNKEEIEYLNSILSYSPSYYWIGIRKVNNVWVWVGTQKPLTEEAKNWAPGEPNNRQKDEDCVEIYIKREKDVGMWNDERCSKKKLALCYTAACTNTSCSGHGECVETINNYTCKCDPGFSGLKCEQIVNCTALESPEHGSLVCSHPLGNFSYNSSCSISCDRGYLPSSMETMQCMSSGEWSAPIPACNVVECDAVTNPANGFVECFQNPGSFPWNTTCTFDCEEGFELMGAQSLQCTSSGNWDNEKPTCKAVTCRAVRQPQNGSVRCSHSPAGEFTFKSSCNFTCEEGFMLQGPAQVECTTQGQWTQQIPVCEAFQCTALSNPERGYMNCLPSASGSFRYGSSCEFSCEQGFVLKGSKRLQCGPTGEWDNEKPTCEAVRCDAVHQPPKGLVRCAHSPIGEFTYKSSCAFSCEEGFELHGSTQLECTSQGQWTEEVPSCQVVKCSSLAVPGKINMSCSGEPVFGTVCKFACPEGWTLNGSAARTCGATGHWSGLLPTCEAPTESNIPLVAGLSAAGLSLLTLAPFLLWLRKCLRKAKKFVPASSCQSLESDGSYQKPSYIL

In the case of `C1CNCCN1`, the outcome in [1] was “inactive”; in assay [2], “inactive”; in assay [3], “inactive”; in assay [4], “inactive”; in assay [5] it was “inactive”; in the assay with CD40, CD40 (gene 958) [6], “inactive”. For the same molecule, the outcome in [7], in assay [8], in [9], in assay [10], in [11] and in [12] was inactive. The outcome was “inactive” in assay [13]; “inactive” in assay [14]; “inactive” with CD38, CD38 (gene 952); “inactive” with CD40, CD40 (gene 958) [15]; “inactive” with CD69, CD69 (gene 969).
By AC50 is commonly meant the concentration giving half of the maximal activity seen. As to `CC(Cl)COP(=O)(OCC(C)Cl)OCC(C)Cl` (configuration not stated), the outcome in [1] was “inactive”; in assay [2] it was “inactive”; in assay [3] it was “inactive”; in assay [4] it was “inactive”; in assay [5], “inactive”; with CD40, CD40 (gene 958) [6], “inactive”. The outcome in [7], in assay [8], in assay [9], in assay [10], in assay [11] and in [12] was inactive. Also, the outcome is “inactive” in [16]; “inactive” in assay [14]; “inactive” in the assay with CD38, CD38 (gene 952); “inactive” with CD40, CD40 (gene 958) [15]; “inactive” with CD69, CD69 (gene 969). Moreover, the AC50 in [13] is 1.31 µM (active).
As for `Nc1ccc(C(=O)O)cc1`, the outcome was “inactive” in assay [1]; “inactive” in assay [2]; “inactive” in assay [3]; “inactive” in assay [4]; “inactive” in assay [5]; “inactive” in the assay with CD40, CD40 (gene 958) [6]. Also, the result in assay [7], in [8], in assay [9], in assay [10], in assay [11] and in [12] was inactive. Also, the outcome in assay [13] is “inactive”; in assay [14], “inactive”; with CD38, CD38 (gene 952), “inactive”; in the assay with CD40, CD40 (gene 958) [15], “inactive”; with CD69, CD69 (gene 969) it was “inactive”.
